Sampled rows, rich in hits. Any-hit rate of the full collection: about 3.1%.
LGR2 antag: blocks bursicon-induced cAMP signaling via Drosophila LGR2. HEK293 LGR2, CRE-luciferase, bursicon-stimulated, 4 h. inhibition, % at 9.99 µM. hit rate 0.35% among 380,000;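 active = drop in luminescence signal, shown as inhibition above about 50% in the replicate tests, limit read from the data, passing the limit was not always enough; inconclusive = probably only some replicates passing the limit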;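 note: agonist challenge used bursicon conditioned medium at about half maximal strength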
PAX8 inh HTS: PAX8 transcriptional activity inhibition; RMG-I TPO-luciferase reporter, SteadyGlo, 24 h; inhibition, % at 12.6 µM; hit rate 1.2% among 360,000;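 active = mean replicate inhibition at least 60% with every replicate also reaching 60%; inconclusive = only one of the two criteria is met; inactive = mean below 60% and not all replicates reaching 60%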;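 note: luciferase light reporting Pax8 driven TPO promoter activity; plate controls were median of neutral control wells for no effect and mitoxantrone controls for full effect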
TROY NFkB inh: blocks TROY-dependent signaling in reporter cells; inhibition, % at 10 µM; hit rate 0.98% among 360,000; Q293 LMP1-TROYcd NF-kB luciferase reporter, 4 h;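 active = compounds whose plate-normalised and pattern-corrected inhibition of the luciferase reporter signal at the single screening dose is 50% or more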
TWEAK-Fn14 inh: inhibitors of TWEAK-Fn14 interaction signaling | TWEAK-stimulated Fn14 reporter cells, luciferase luminescence, 8 h | inhibition, % at 10 µM | hit rate 2% among 360,000; in the data active = inhibition above about 50%
EWS-Fli block: EWS/Fli transcriptional activity inhibition | inhibition, % at 12.6 µM | A673 NR0B1-luciferase reporter, viability-normalised | hit rate 0.67% among 350,000;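 active = mean inhibition of at least 50% after viability correction, with every replicate also passing that limit; inconclusive = mean reaches 50% but only one of two replicates passes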;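 note: firefly luciferase signal divided by Alamar Blue viability fluorescence both relative to DMSO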
LMP1 NFkB inh: inhibitors of Epstein-Barr LMP1-induced NF-kappaB reporter; LMP1-induced NF-kappaB luciferase reporter cells, luminescence; inhibition, % at 12.5 µM; hit rate 0.69% among 350,000; in the data active = inhibition above about 41%; inconclusive = no clear call, values can overlap the other calls;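 note: 0% = neutral control wells and 100% = reference inhibitor control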
DNA binder FP: DNA binding small molecules; salmon sperm DNA acridine orange fluorescence polarization; shares compounds with EWS-Fli block; hit rate 2% among 640; AC35, µM (top dose mostly 68 µM), for inactives: top-dose activity change, negative = DNA binding; AID 720586;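 active = fitted curve reaches a 35% signal fall AC35 below twice the sample's top valid tested dose, actives reach about 48 µM in these data; inactive = the rest, including activity in the rising direction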;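 note: lower polarization ratio signals compound binding to DNA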
Numbers without * were called inactive; ? = inconclusive; / = not tested or not shown; ! = not confirmed by another sample; [ ] = remark or other dose.

SMILES	LGR2 antag	PAX8 inh HTS	TROY NFkB inh	TWEAK-Fn14 inh	EWS-Fli block	LMP1 NFkB inh	DNA binder FP
COC(=O)C[C@@H]1CC[C@@H]2[C@H](COc3ccc(NC(=O)Nc4cccc(Cl)c4)cc3C(=O)N2C)O1	19	-9	/	/	59*	/	-4%
COc1cccc(-c2cccc(-c3nc(C(=O)NCC(F)(F)F)cc4c3[C@H](CCO)N([S@@](=O)C(C)(C)C)C4)c2)c1	7	45	/	/	54*	/	-9%
CC=Cc1ccc2n(c1=O)C[C@H]1[C@H](CO)[C@@H](C(=O)N(C)C)N(CC3CCOCC3)[C@@H]21 (mixture of isomers)	6	-9	/	/	5	/	/
Cc1sc(N)nc1-c1ccc2c(c1)OCCO2	-12	-23	12	-6	-31	-10	/
CO[C@@H]1CN(C)C(=O)c2ccc(NC(=O)c3ccccc3)cc2OC[C@@H](C)N(CC2CC2)C[C@@H]1C	-2	/	/	/	-9	/	/
O=C(CCCN1C(=O)/C(=C/c2ccccc2Cl)SC1=S)NNC(=O)c1ccc(Cl)cc1Cl	16	21	37	17	72*	38	4%
CN(C)c1ccc(C=c2c3ccccc3n3c2c2c([n+]3C)CCCC2)cc1	32*	91*	48	63*	53*	42*	6.5µM*
COc1ccc(/C=C2/NC(=O)N(CC(=O)Nc3cccc(C)c3)C2=O)cc1O	-14	8	-9	-7	62*	-1	-6%
c1cncc(Cc2cc3ccccc3[nH]2)c1	-9	23	-17	12	/	-9	/
CO[C@H]1CN(C)C(=O)c2cc(NS(=O)(=O)c3cccc(F)c3)ccc2OC[C@@H](C)N(Cc2cc(F)ccc2F)C[C@H]1C	23	/	/	/	20	/	/
C[C@H]1CN([C@@H](C)CO)C(=O)c2cc(NC(=O)Nc3ccccc3)ccc2O[C@H]1CN(C)C(=O)Nc1ccc2c(c1)OCO2	-3	/	/	/	-9	/	/
Nc1cc2c(cc1Br)[nH]c(=O)c1ccccc12	/	6	-7	24	52*	-109	-2%
CCC(=O)N(C)C[C@H]1Oc2ncc(-c3ccc(C#N)cc3)cc2C(=O)N([C@H](C)CO)C[C@H]1C	-29	/	/	/	-17	/	/
C[C@@H]1CN([C@@H](C)CO)S(=O)(=O)c2ccc(C#CC3CCCC3)cc2O[C@H]1CN(C)C(=O)Cc1ccccc1	30	57	/	/	-12	/	/
CCOc1cc(N2CCC(O)CC2)ccc1Nc1ncc2c(n1)N(C)c1ccccc1C(=O)N2C	-1	-72	/	/	55*	/	10%
Cn1cc(C(=O)O)c(-c2ccc3c(c2)OCCCO3)n1	1	0	-18	-3	-7	-2	/
C(=Cc1cnc2ccccc2n1)c1ccc2c(c1)OCO2	99*	97*	81*	98*	88*	80*	1%
O=c1c2ccccc2oc2cc(C#CC3(O)CCCCC3)ccc12	/	7	87*	101*	77*	11	6%
Cc1c(N=Cc2cc(Br)cc(Br)c2O)cccc1C(=O)O	5	-13	-6	9	74*	68*	-7%
CCN1/C(=C/C(C)=C/c2sc3ccccc3[n+]2CC)Sc2ccccc21	110*!	102*	33	82*	78*!	-10	2.2µM*
CCCCCCCCCn1c2c(c(=N)c3c1CCC3)CCC2	/	/	52*	46	/	37	/
COc1ccc2nc(-c3ccc(F)cc3)sc2c1	92*	23	39	75*	55*	21	-4%
COc1cccc(S(=O)(=O)N(C)C[C@H]2Oc3cc(C4=CCCCC4)ccc3S(=O)(=O)N([C@@H](C)CO)C[C@@H]2C)c1	12	52	/	/	7	/	/
CC(=O)Nc1cc(C(=O)NCc2ccco2)ccc1Sc1ccc(F)cc1	-4	28	22	-5	85*	-4	-7%
CCCCNC1=CC(=O)C(=O)c2ccccc21	11	?	-24	13	54*	3	2%
SMILES	LGR2 antag	PAX8 inh HTS	TROY NFkB inh	TWEAK-Fn14 inh	EWS-Fli block	LMP1 NFkB inh	DNA binder FP
O=C(c1ccccc1F)N1CC(=O)N2[C@H](C1)[C@H](c1ccc(C#Cc3ccc(F)cc3)cc1)[C@@H]2CO	19	46	/	/	-2	/	/
Oc1c(C(c2ccc(Cl)cc2)N2CCCC2)cc(Cl)c2cccnc12 (stereo not drawn)	19	70*	0	-4	53*	-18	-2%
C[C@@H]1CN([C@@H](C)CO)C(=O)Cc2cc(NC(=O)Cn3cnnn3)ccc2O[C@@H]1CN(C)Cc1ccc(Oc2ccccc2)cc1	5	15	/	/	70*	/	-2%
C[C@H]1CN([C@@H](C)CO)C(=O)c2cc(NS(=O)(=O)c3ccc(Cl)cc3)ccc2O[C@H]1CN(C)Cc1ccc(Cl)c(Cl)c1	15	81*	/	/	61*	/	-18%
FC(F)(F)c1cc(-c2ccccc2)nc(N2CCCCCC2)n1	/	/	-12	8	/	-5	/
C[C@H]1CN([C@@H](C)CO)C(=O)c2cccc(NS(=O)(=O)c3ccccc3)c2O[C@H]1CN(C)Cc1ccc(Oc2ccccc2)cc1	-13	-34	/	/	-3	/	/
COc1ccc(NC(=O)N(C)C[C@H]2Oc3c(NS(=O)(=O)c4ccc(Cl)cc4)cccc3C(=O)N([C@H](C)CO)C[C@@H]2C)cc1	-11	11	/	/	1	/	/
CCc1nnc(NC(=O)c2cccc(S(=O)(=O)N3CCN(C)CC3)c2)s1	9	-6	-15	16	0	-1	/
O=C(O)c1ccc2cc(-c3ccccc3)[nH]c2c1	/	50	40	98*	64*	24	-8%
Cc1cccc(NC(=S)Nc2cccc(C)n2)n1	-17	-5	-10	-31	-14	-16	/
C[C@H](CO)N1C[C@H](C)[C@H](CN(C)C(=O)Nc2cccc(F)c2)Oc2ncc(C3=CCCC3)cc2C1=O	-7	10	/	/	-2	/	/
COc1cccc(CN2C(=O)[C@H]3Cc4c([nH]c5ccccc45)C(C)(C)N3C2=O)c1	17	32	45	41	21	-10	/
Cc1c(CC(=O)NCCCC(=O)O)c(=O)oc2cc3c(cc12)CCC(C)(C)O3	1	25	39	81*	66*	11	-13%
COc1ccc(OC)c(-c2nnc3n2N=C(c2ccc(OC)c(OC4CCOC4)c2)CS3)c1 (stereo not drawn)	-1	97*	27	22	59*	26	-2%
